Experimental findings from PubChem BioAssay are described below.

Broadly, the viability is a read-out of living cells in per cent, often relative to untreated cells. By inhibition is commonly meant the change of the read-out against control, counted positive when it falls.

The source made the active and inactive calls.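 Rule for the calls, unless noted: active = viability loss from added drug above about 55%, and viability with drug at most 40%, in both replicates (limit read from the data, passing the limit was not always enough); inconclusive = both conditions met in only one replicate; inactive = neither replicate meets both conditions.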

Experiment [1] in a line: reducers of endogenous Her2 protein level, primary screen, SKBR3 breast tumor cells, AlphaScreen, ATP viability (AID 461;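 active = Her2 level under about 52% in both replicate screens, with viability over 70% of control, limit read from the data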;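 for Her2 level: lower value means less Her2 protein in the cells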;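 for viability: percent of carrier control wells set as 100% viability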). The settings on record: 18-24 h, measured here: SKBR3 viability, ATP luminescence, at 10 µM. (In general: Bead proximity is the source of the signal in Alpha formats.)
For experiment [2], the target named is Receptor tyrosine-protein kinase erbB-2 (Homo sapiens) (UniProt P04626). Described as above. The following applies: 18-24 h, at 10 µM, stronger effect = lower value.
Chain of Receptor tyrosine-protein kinase erbB-2 (Homo sapiens) (P04626 whole entry, looked up): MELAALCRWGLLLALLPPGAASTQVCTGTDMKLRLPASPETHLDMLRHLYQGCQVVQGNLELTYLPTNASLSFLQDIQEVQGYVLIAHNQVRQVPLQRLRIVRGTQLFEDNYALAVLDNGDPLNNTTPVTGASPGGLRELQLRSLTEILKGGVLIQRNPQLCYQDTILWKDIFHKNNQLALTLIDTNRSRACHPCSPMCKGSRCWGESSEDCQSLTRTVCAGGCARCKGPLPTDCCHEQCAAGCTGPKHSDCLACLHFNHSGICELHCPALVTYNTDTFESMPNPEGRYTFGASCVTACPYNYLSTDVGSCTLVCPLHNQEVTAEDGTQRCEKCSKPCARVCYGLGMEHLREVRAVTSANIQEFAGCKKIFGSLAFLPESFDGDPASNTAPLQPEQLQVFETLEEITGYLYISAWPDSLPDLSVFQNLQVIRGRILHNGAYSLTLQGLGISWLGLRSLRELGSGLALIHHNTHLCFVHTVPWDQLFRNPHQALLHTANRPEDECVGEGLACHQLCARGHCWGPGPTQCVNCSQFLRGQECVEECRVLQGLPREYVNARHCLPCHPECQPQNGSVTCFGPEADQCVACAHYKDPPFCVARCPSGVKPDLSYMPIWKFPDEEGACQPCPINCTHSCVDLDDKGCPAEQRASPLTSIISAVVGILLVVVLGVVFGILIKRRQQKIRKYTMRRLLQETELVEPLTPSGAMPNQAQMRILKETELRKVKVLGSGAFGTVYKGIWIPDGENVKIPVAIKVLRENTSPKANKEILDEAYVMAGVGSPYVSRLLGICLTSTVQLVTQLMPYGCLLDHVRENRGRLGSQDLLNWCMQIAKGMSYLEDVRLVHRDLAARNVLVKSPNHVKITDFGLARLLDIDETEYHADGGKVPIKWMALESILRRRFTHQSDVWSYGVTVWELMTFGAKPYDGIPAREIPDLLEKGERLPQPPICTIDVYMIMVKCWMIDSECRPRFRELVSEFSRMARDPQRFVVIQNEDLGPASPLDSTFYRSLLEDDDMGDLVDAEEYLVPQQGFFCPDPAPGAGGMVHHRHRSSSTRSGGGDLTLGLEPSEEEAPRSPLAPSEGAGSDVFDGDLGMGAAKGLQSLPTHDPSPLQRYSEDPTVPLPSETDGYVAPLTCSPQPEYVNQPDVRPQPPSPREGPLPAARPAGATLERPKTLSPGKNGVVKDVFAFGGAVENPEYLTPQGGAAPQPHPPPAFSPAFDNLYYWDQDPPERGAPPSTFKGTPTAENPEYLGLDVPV
A short description of experiment [3]: SK-BR-3 cell growth inhibitors, pilot screen, 24 h, human (AID 572;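 active = viability at or below 10% of carrier control in both of two separate runs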;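 note: compound exposure lasted between 18 and 24 h rather than exactly 24 h; 100% = carrier-treated control wells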). The settings on record: SK-BR-3 viability, CellTiter-Glo luminescence, at 10 µM, stronger effect = lower value. (Cellular ATP, detected with luciferase, serves as a proxy for viable cell number.)
Experiment [4] is described as follows: HUVEC growth inhibition – cell-based, human, primary screen (AID 575;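 active = viability at or below 30% in both replicate assays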;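 note: 100% = median of untreated cell wells with 0.1% DMSO on each plate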). The settings on record: HUVEC proliferation, CellTiter-Glo luminescence, 72 h; at 10 µM; stronger effect = lower value.
A short description of experiment [5]: reversal of MRP1-mediated doxorubicin resistance, pilot screen, H69AR cells, doxorubicin co-treatment (AID 601). The following applies: CellTiter-Glo, 72 h, at 10 µM; for differential viability (reversal): stronger effect = higher value.
Experiment [6] in a line: 384-well plate pilot, post-Golgi transport modulator project, inhibition of yeast transport mutant growth (AID 636; in the data active = inhibition above about 31%). The following applies: absorbance 615 nm, about 18 h, stronger effect = higher value.
Experiment [7] in a line: growth suppression of yeast trafficking mutant, preliminary HTS, modulators of trafficking downstream of Golgi apparatus project, 1536-format plate, OD 615 nm (AID 637; in the data active = inhibition above about 30%). The following applies: yeast transport mutant growth, absorbance 615 nm, 18 h; stronger effect = higher value.
Experiment [8] in a line: growth inhibitors of H69AR lung tumor, primary screen, human, duplicate replicates (AID 580;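 active = viability at or under a set limit in both replicates, limit being median viability minus 3 SD, cut at about 48% in these data, passing the limit was not always enough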;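 note: 100% = mean luminescence of untreated wells and 0% = no signal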). The settings on record: H69AR lung tumor cells viability, ATP luminescence, 72 h; at 10 µM; stronger effect = lower value.
The mark [9] stands for this setting: H69AR cells + 2 uM doxorubicin, measured here: viability with 2 uM doxorubicin, stronger effect = lower value.
[10] abbreviates: H69AR cells, compound alone cytotoxicity.

Take `CCOC(=O)Cc1nnc2c(Nc3ccccc3F)nc3nonc3n12`: the viability in experiment [1] is 108%; in experiment [3], 108% (inactive); in experiment [4] it was 36.9% (inactive); in experiment [5] (setting [9]), 31.5%; in experiment [5] (setting [10]), 12.6%. Also, in experiment [2], the Her2 level is 95.5% (inactive). In experiment [5] (H69AR cells + 2 uM doxorubicin), the differential viability (reversal) is -18.9% (inactive). Moreover, the inhibition in experiment [6] is -3.9% (inactive); in experiment [7], -2.54% (inactive).
Take `Cc1ccc(C(C)C)c(OCc2nnc(SCC(=O)Nc3ncc(C)s3)n2C)c1`: the viability in experiment [1] was 89.5%; in experiment [3] it was 89.5% (inactive); in experiment [8], 41.1% (active); in experiment [5] (setting [9]), 39.7%; in experiment [5] (setting [10]), 41.1%. The Her2 level in experiment [2] is 86% (inactive). In addition, the differential viability (reversal) in experiment [5] (H69AR cells + 2 uM doxorubicin) was 1.44% (inactive). Moreover, the inhibition in experiment [6] was 0% (inactive); in experiment [7], -5.48% (inactive).
Consider `COc1ccc(C(C)(C)C)cc1NC(=O)Nc1ccc2c(c1)OCO2`, for which the viability is 108% in experiment [1]; 108% (inactive) in experiment [3]; 64.8% (inactive) in experiment [4]; 57.2% in experiment [5] (setting [9]); 45.3% in experiment [5] (setting [10]). For the same compound, in experiment [2], the Her2 level was 89.5% (inactive). Further, the differential viability (reversal) in experiment [5] (H69AR cells + 2 uM doxorubicin) was -12% (inactive). Besides, the inhibition in experiment [6] was -1.18% (inactive); in experiment [7], 23.4% (inactive).
Consider `COC(=O)c1ccccc1S(=O)(=O)N(Cc1cc2cc3c(cc2[nH]c1=O)OCO3)C1CCCCC1`, for which the viability in experiment [1] is 83%; in experiment [3], 83% (inactive); in experiment [4], 82.6% (inactive); in experiment [5] (setting [9]), 67.4%; in experiment [5] (setting [10]), 60%. In addition, the Her2 level in experiment [2] was 98.5% (inactive). Moreover, in experiment [5] (H69AR cells + 2 uM doxorubicin), the differential viability (reversal) is -7.41% (inactive). The figures for the inhibition in experiment [6] and in experiment [7] were 4.74% (inactive) and -2% (inactive), respectively.
As to `COc1ccc(Cn2nnnc2C(c2cccnc2)N2CCN(c3ccc(O)cc3)CC2)cc1` (stereo unspecified), the viability in experiment [1] is 99.5%; in experiment [3], 99.5% (inactive); in experiment [8], 82.5% (inactive); in experiment [5] (setting [9]), 93.2%; in experiment [5] (setting [10]) it was 82.5%. Further, in experiment [2], the Her2 level is 89.5% (inactive). Further, the differential viability (reversal) in experiment [5] (H69AR cells + 2 uM doxorubicin) was -10.7% (inactive). For the same compound, the inhibition is -6.4% (inactive) in experiment [6] and 4.19% (inactive) in experiment [7].
For the compound `Cc1cccc(Nc2ncc3c(n2)CC(c2ccco2)CC3=O)c1` (stereo unspecified), the viability in experiment [1] is 81.5%; in experiment [3], 81.5% (inactive); in experiment [8], 75.5% (inactive); in experiment [5] (setting [9]) it was 77.9%; in experiment [5] (setting [10]) it was 75.5%. Further, the Her2 level in experiment [2] was 83% (inactive). Further, in experiment [5] (H69AR cells + 2 uM doxorubicin), the differential viability (reversal) is -2.41% (inactive). Further, the values for the inhibition in experiment [6] and in experiment [7] were 0.26% (inactive) and 4.17% (inactive), respectively.
For `CCn1c(SCc2nc(-c3cccs3)no2)nnc1-c1c[nH]c2ccccc12`, the viability in experiment [1] was 99%; in experiment [3], 99% (inactive); in experiment [8], 78.8% (inactive); in experiment [5] (setting [9]) it was 74.4%; in experiment [5] (setting [10]) it was 78.8%. In experiment [2], the Her2 level is 65.5% (inactive). The differential viability (reversal) in experiment [5] (H69AR cells + 2 uM doxorubicin) was 4.39% (inactive). Further, the inhibition in experiment [6] is -5.26% (inactive); in experiment [7], -5.67% (inactive).
For the compound `CC(C)Cc1nc(N2CCN(C(=O)c3ccco3)CC2)c(C#N)c2c1CCC2`, the viability in experiment [1] is 172%; in experiment [3] it was 172% (inactive); in experiment [8] it was 84.5% (inactive); in experiment [5] (setting [9]) it was 81.5%; in experiment [5] (setting [10]) it was 84.5%. In experiment [2], the Her2 level was 93% (inactive). In addition, in experiment [5] (H69AR cells + 2 uM doxorubicin), the differential viability (reversal) is 2.99% (inactive). The inhibition was -6.71% (inactive) in experiment [6] and 1.15% (inactive) in experiment [7].
On to `Cc1ccc(S(=O)(=O)N2CCOCC2)cc1C(=O)Nc1ccc(-c2cn3ccsc3n2)cc1`, for which the viability in experiment [1] is 80%; in experiment [3] it was 80% (inactive); in experiment [4], 58.7% (inactive); in experiment [5] (setting [9]) it was 70.8%; in experiment [5] (setting [10]), 70.7%. The Her2 level in experiment [2] was 80.5% (inactive). Also, the differential viability (reversal) in experiment [5] (H69AR cells + 2 uM doxorubicin) is -0.105% (inactive). The inhibition is -2.63% (inactive) in experiment [6] and -2.86% (inactive) in experiment [7].
Consider `CO[C@H]1C=CO[C@@]2(C)Oc3c(C)c(O)c4c(O)c(c(C=NN5CCN(C)CC5)c(O)c4c3C2=O)NC(=O)C(C)=CC=C[C@H](C)[C@H](O)[C@@H](C)[C@@H](O)[C@@H](C)[C@H](OC(C)=O)[C@@H]1C`, for which the viability in experiment [1] is 90.5%; in experiment [3], 90.5% (inactive); in experiment [8], 88.9% (inactive); in experiment [5] (setting [9]), 87.3%; in experiment [5] (setting [10]), 88.9%. Further, the Her2 level in experiment [2] was 85.5% (inactive). In addition, the differential viability (reversal) in experiment [5] (H69AR cells + 2 uM doxorubicin) was 1.53% (inactive).
Take `COc1cc(C(=O)Nc2nc(-c3cccs3)cs2)cc(OC)c1OC`: the viability in experiment [1] is 86%; in experiment [3], 86% (inactive); in experiment [8], 22.9% (active); in experiment [5] (setting [9]), 37.2%; in experiment [5] (setting [10]) it was 22.9%. Besides, the Her2 level in experiment [2] was 82% (inactive). Further, in experiment [5] (H69AR cells + 2 uM doxorubicin), the differential viability (reversal) was -14.2% (inactive). Moreover, the figures for the inhibition in experiment [6] and in experiment [7] were 1.51% (inactive) and 23.6% (inactive), respectively.
On to `N#C/C(=C(/O)COC(=O)CCC1CCCCC1)c1nc2ccccc2[nH]1`, for which the viability in experiment [1] is 126%; in experiment [3] it was 126% (inactive); in experiment [8] it was 38.1% (active); in experiment [5] (setting [9]), 47.9%; in experiment [5] (setting [10]), 38.1%. The Her2 level in experiment [2] was 31% (active). Moreover, in experiment [5] (H69AR cells + 2 uM doxorubicin), the differential viability (reversal) was -9.79% (inactive). Further, the inhibition in experiment [6] is -4.8% (inactive); in experiment [7] it was 2.3% (inactive).
For `CC(C)C[C@H]1C(=O)N2CCC[C@H]2[C@]2(O)O[C@](NC(=O)[C@@H]3C=C4c5cccc6[nH]c(Br)c(c56)CC4N(C)C3)(C(C)C)C(=O)N12` (stereo partly specified), the viability in experiment [1] was 138%; in experiment [3], 138% (inactive); in experiment [8], 84.2% (inactive); in experiment [5] (setting [9]) it was 72.4%; in experiment [5] (setting [10]), 84.2%. Besides, the Her2 level in experiment [2] was 71% (inactive). For the same compound, the differential viability (reversal) in experiment [5] (H69AR cells + 2 uM doxorubicin) was 11.8% (inactive).
With `O=S(=O)(Nc1ccc2c(c1)OCO2)c1ccc(Br)s1`, the viability in experiment [1] was 92%; in experiment [3], 92% (inactive); in experiment [8], 96.8% (inactive); in experiment [5] (setting [9]), 96.3%; in experiment [5] (setting [10]), 96.8%. In experiment [2], the Her2 level was 79% (inactive). Further, in experiment [5] (H69AR cells + 2 uM doxorubicin), the differential viability (reversal) is 0.44% (inactive). Moreover, the inhibition in experiment [6] is -4.47% (inactive); in experiment [7] it was -10.7% (inactive).
For the compound `CCOC(=O)c1c(C)oc2c1c(C=NCc1ccccn1)c(O)c1ccccc12`, the viability in experiment [1] was 154%; in experiment [3] it was 154% (inactive); in experiment [8] it was 16.5% (active); in experiment [5] (setting [9]), 10.3%; in experiment [5] (setting [10]) it was 16.5%. Moreover, the Her2 level in experiment [2] was 22% (active). In experiment [5] (H69AR cells + 2 uM doxorubicin), the differential viability (reversal) was 6.13% (inactive). Further, the inhibition in experiment [6] is -8.38% (inactive); in experiment [7], 3.67% (inactive).
